# Mtb MenB inh: inhibitors of Mycobacterium tuberculosis MenB enzyme | MenB enzyme assay, absorbance read-out | inhibition, % (no concentration beside the values) | 100,000 tested, 0.43% active; in the data active = inhibition above about 21%, passing the limit was not always enough
# MbtI inh: blocks the Mycobacterium tuberculosis siderophore enzyme MbtI | P9WFX0 | purified MbtI enzyme, fluorescence intensity read-out | inhibition, % (test concentration not listed) | 100,000 tested, 0.89% active | AID 493033; in the data active = inhibition mostly above about 56%, no sharp cut-off; inactive = mostly below about 77%
# PV pol inh: poliovirus RNA polymerase inhibition; 150,000 tested, 0.66% active; poliovirus polymerase elongation, fluorescence polarization; active compounds read low; % elongation, % (compound at 16.7 µg/mL); in the data active = % elongation below about 90%
# Target sequence (P03300 1749-2209 limits assumed): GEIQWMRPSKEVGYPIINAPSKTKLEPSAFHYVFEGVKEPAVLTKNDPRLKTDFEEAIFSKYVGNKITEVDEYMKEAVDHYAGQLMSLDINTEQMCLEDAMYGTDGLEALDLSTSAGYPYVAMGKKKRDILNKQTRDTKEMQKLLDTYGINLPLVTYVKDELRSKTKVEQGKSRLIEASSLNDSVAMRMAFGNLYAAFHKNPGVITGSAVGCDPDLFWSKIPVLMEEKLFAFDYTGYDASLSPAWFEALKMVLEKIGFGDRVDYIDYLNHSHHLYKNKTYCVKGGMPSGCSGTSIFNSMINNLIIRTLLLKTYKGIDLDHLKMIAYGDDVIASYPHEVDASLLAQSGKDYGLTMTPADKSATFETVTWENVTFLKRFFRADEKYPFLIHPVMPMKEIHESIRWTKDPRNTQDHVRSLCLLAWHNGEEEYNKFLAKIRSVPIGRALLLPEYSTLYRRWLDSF
# * hit, by the source's call; . = not tested or not shown. Sampled rows, rich in hits. Any-hit rate of the full collection: about 1.4%.
SMILES,Mtb MenB inh,MbtI inh,PV pol inh
Cc1ccc(C)c(N2CCN(CCCNC(=O)c3nc(-c4cccnc4)no3)CC2)c1,1,-16,102
O=C1C(Sc2ncn[nH]2)=C/C(=N/S(=O)(=O)c2ccc(Cl)cc2)c2ccccc21,.,95*,.
CCOC(=O)C1=C(C)NNC(=Nc2cccc(C)c2C)S1,-21,86*,80*
CC(C)=CC[C@@H](O)C1=CC(=O)c2c(O)ccc(O)c2C1=O,.,-22,46*
CN1C(=O)c2ccccc2N(C)C1c1ccc(F)cc1 (centres undefined),1,89,101
Cc1ccc(/C=C(\NC(=O)c2ccc(C)cc2)C(=O)NCc2ccncc2)cc1,.,5,103
Cc1ccc(-c2cn3ccccc3n2)cc1,1,108,104
CCOc1ccc(/C=N/NC(=O)c2cccnc2)cc1CN1CC2CC(C1)c1cccc(=O)n1C2 (centres undefined),15,4,100
O=C(c1cnoc1)c1ccccc1O,5,20,83*
CC1CCCC(C)N1C(=O)COc1ccc(-c2nnco2)cc1 (centres undefined),-6,7,105
COC(=O)Cc1[nH]n(-c2nc3ccccc3s2)c(=O)c1C(C)=O,-11,.,107
CC(NCc1ccccc1)C(=O)Nc1ccccc1 (centres undefined),5,8,101
CCN(CC)CCNc1ncnc2sc3c(c12)CCCC3,10,2,103
COc1ccccc1NC(=O)CSCC(N)=O,-24,95*,102
O=C(/C=C/c1ccccc1)Oc1nc2ccccc2s1,3,.,85*
COc1ccc(-c2cc3nccc(-c4cc(Cl)c(C)cc4O)n3n2)cc1,.,.,86*
COc1cccc(-c2nnc(SCC(=O)N3CCCCC3)o2)c1,.,.,104
Nc1ccc(-n2nncc2C23CC4CC(CC(C4)C2)C3)cc1,-11,-3,99
C/C(=C\C(=O)c1cccnc1)Nc1ccccc1O,60*,27,102
CC(/C=C1\SC(N(C)c2ccc(O)cc2)=NC1=O)=C\c1ccccc1,-10,2,102
c1ccc2[nH]c(SCCCN3CCCCC3)nc2c1,-19,8,99
CCN(CC)c1cc(-c2cccs2)nc(SCC(=O)c2cccs2)c1C#N,-5,.,77*
Cc1ccccc1N1CC(c2nnc(NC(=O)c3ccco3)s2)CC1=O (centres undefined),.,.,82*
CCOc1ccc(CCNC(=O)Nc2cn(C)c(=O)c3ccccc23)cc1OCC,-12,-7,101
NS(=O)(=O)c1ccc(NC(=O)CN2CC(=O)NC(=O)C2)cc1,-22,-2,101
SMILES,Mtb MenB inh,MbtI inh,PV pol inh
Cc1cc(C(=O)CSc2ncc(-c3ccccc3)n2C)c(C)n1-c1ccc(S(N)(=O)=O)cc1,-7,-7,103
CC(C)c1nnc(NC(=O)C2CCN(C(=O)c3ccco3)CC2)s1,-58,64,105
CCn1cc(S(=O)(=O)N2CCOCC2)cn1,7,-3,101
S=C(c1cccs1)N1CCOCC1,-7,70*,100
CSc1ccc(CCNC(=O)Nc2cn(C)c(=O)c3ccccc23)cc1,-28,-6,45*
O=C(COC(=O)/C=C/c1ccc(F)cc1)Nc1ncccn1,-39,-4,84*
CC(=O)Nc1ccc(NC(NC(=O)c2ccco2)C(=O)c2ccc(Cl)cc2)cc1 (centres undefined),-63,-2,105
CSCn1c(C)nc2ccccc21,.,-11,.
Cc1ccc(OCC(=O)N(C)C)c(C)c1,-3,5,99
CCN(Cc1ccccc1)S(=O)(=O)c1ccc2c(c1)oc(=O)n2C,-12,3,101
O=C(O)C1C2C=CC(C2)C1C(=O)N1CC=C(c2ccccc2)CC1 (centres undefined),.,-9,.
CNC(=O)c1c(C)[nH]c(=S)c(C#N)c1-c1ccco1,-26,99*,103
CCN(CC)C(=O)CSc1n[nH]c(=S)s1,-10,91*,104
CCN1CCN(C(c2cccnc2)c2ccc3cccnc3c2O)CC1 (centres undefined),-45,89*,87*
NC(=O)C1CCCN(C(=O)Nc2c[nH]c3ccccc3c2=O)C1 (centres undefined),-37,88,104
Cc1c(NC(=O)COCc2cc(-c3cccs3)on2)c(=O)n(-c2ccccc2)n1C,-18,3,104
CN=c1scc(-c2ccc3c(c2)NC(=O)CO3)n1C,6,12,96
Cn1cc(P(=S)(N2CCOCC2)N2CCOCC2)cc1P(=S)(N1CCOCC1)N1CCOCC1,-29,23,100
Cc1ccccc1N1C(=O)C=CC1=O,-18,100*,100
Cc1ccc2c(c1)c(N=NC(N)=S)c(O)n2CO,-39,15,100
CCOc1ccc(-c2csc(Cn3c(CN4CCN(C)CC4)nc4ccccc4c3=O)n2)cc1,-6,85*,66*
CCC(=O)Nc1cc(C(=O)OCC(=O)c2cccs2)ccc1C,-3,.,102
CCn1c(N)c(C(=O)NCC2CCCO2)sc1=S (centres undefined),-19,82*,96
Cc1ccc(C)n1-c1sccc1C(=O)OCc1cc(=O)n2c3c(sc2n1)CCCC3,-7,-5,105
N#CC(C#N)=NNc1ccc(F)cc1C(F)(F)F,-88,-1,103
SMILES,Mtb MenB inh,MbtI inh,PV pol inh
CC(C)Cn1cc(NC(=O)N2C(C)CCCC2C)c2ccccc2c1=O (centres undefined),-6,30,92
Clc1nnc(-c2ccccc2)c(-c2ccccc2)n1,-41,11,101
CC(C)CN(CC(C)C)C(=O)C1CCCCC1C(=O)O (centres undefined),30*,7,102
O=C(N/N=C1/CCS(=O)(=O)c2ccc(F)cc21)c1ccccn1,15,-9,90*
CC(=O)c1c(CC(=O)O)[nH]n(-c2nc3ccccc3s2)c1=O,-16,60*,101
Cc1ccc2nc(-c3c[nH]c4ccccc34)c(Nc3ccccc3)n2c1,.,.,106
CCOC(=O)c1sc2nc(C)cc(C)c2c1NC(=O)c1cccs1,-9,-7,100
Cn1ncnc1C(O)(c1c[nH]c2ccccc12)C(F)(F)F (centres undefined),-25,-11,108
CCOCCn1c(=NC(=O)C(C)C)sc2cc(C)ccc21,2,3,104
CNC(=O)c1c(C)nc(SCC(=O)OCC(=O)Nc2ccc(C)c(C)c2)c(C#N)c1-c1ccco1,-33,2,103
Cc1ccc(S(=O)(=O)/N=C2\C=C(Sc3ncn[nH]3)C(=O)c3ccccc32)cc1,-58,86*,102
CN(C)Cc1nc2ccccc2c(=O)n1Cc1nc(-c2cc3ccccc3o2)cs1,-29,8,103
CC1=C(c2sc(-c3ccccc3)nc2-c2cccs2)C(=O)OC1,-27,-10,135
c1ccc(-c2nc(N3CCCCC3)c3ccccc3n2)cc1,33*,55,101
CCc1ccc(NC(=O)CC#N)cc1,.,-1,103
C(=N\n1cnnc1)/c1ccc(N2CCOCC2)s1,-340,9,106
CON(C)S(=O)(=O)c1ccc(N=Cc2c(O)[nH]c(=O)[nH]c2=O)cc1,-85,2,102
Clc1cccc(Cl)c1CSCc1cc2ccccc2o1,-12,-3,99
COC(=O)Nc1c(C)nc2n(C)c3ccccc3n12,-18,70,97
CC(C)[N+]1(C)C2CCC1CC(OC(=O)C(CO)c1ccccc1)C2 (centres undefined),-1,-10,99
CC(N)CCCc1ccccc1 (centres undefined),-10,-4,101
CS(=O)(=O)Nc1ccc(Br)cc1,-1,.,105
CCOC(=O)CSc1n[nH]c(=S)s1,-21,90*,101
